Source: PubChem BioAssay (Tox21)
Inconclusive results are not listed. Activity calls are given as the source filed them. Unless noted, calls follow the shape of the dose curve; as a rule, active = well fitted curve in the direction sought with a large enough effect in the repeat runs; inconclusive = weak or mixed curves; inactive = no such curve, though single readings can be large; an effect the other way counts as inactive or inconclusive.

Tests used:
[1] = A CellTox Green Cytotoxicity Assay to monitor cytotoxicity in HepG2 cells - 0 hour (AID 1224882); also: nearly all actives have a fitted effect of over 35% in size
How it was run: (§1)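 Measurements at 0, 8, 16, 24, 32 and 40 h of treatment captured CellTox Green fluorescence in HepG2 cells that had been co-plated with reagent and preincubated 5 h at 37 C/5% CO2.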

[2] = A CellTox Green Cytotoxicity Assay to monitor cytotoxicity in HEK293 cells - 8 hour (AID 1224884); also: nearly all actives have a fitted effect of over 35% in size
How it was run: (§2)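 Tox21 screen in HEK293: membrane-impermeant cyanine dye fluoresces on binding dead-cell DNA; compound pinned 5 h post-seeding, plates held at 37 C, signal read repeatedly through 40 h.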

[3] = qHTS RealTime-Glo MT Cell Viability Assay in HepG2 cells - 16 hour (AID 1224885); also: nearly all actives have a fitted effect of over 50% in size
How it was run: (§3)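 Cells + NanoLuc/prosubstrate dispensed (600 cells/well) → 5 h at 37 C/5% CO2 → compounds in DMSO transferred → 40 h incubation at 37 C, luminescence read at 0, 8, 16, 24, 32, 40 h.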

[4] = qHTS RealTime-Glo MT Cell Viability Assay in HEK293 cells - 24 hour (AID 1224886); also: top concentration of the series differs between compounds; nearly all actives have a fitted effect of over 50% in size
How it was run: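 Tox21 10K qHTS, HEK293, 600 cells/well, RealTime-Glo reagent co-dispensed with cells; 5 h preincubation, compound by pintool, 37 C, luminescence at 0–40 h.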

[5] = qHTS RealTime-Glo MT Cell Viability Assay in HEK293 cells - 8 hour (AID 1224887); also: top concentration of the series differs between compounds; nearly all actives have a fitted effect of over 50% in size
How it was run: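 HEK293 + NanoLuc + prosubstrate, 600 cells/well; 5 h, 37 C/5% CO2; compound 23 nL in DMSO by pintool; 37 C; luminescence read at 0, 8, 16, 24, 32 and 40 h time points.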

[6] = A CellTox Green Cytotoxicity Assay to monitor cytotoxicity in HEK293 cells - 16 hour (AID 1224888); also: nearly all actives have a fitted effect of over 35% in size
How it was run: as §2

[7] = qHTS RealTime-Glo MT Cell Viability Assay in HepG2 cells - 0 hour (AID 1224889); also: nearly all actives have a fitted effect of over 50% in size
How it was run: as §3

[8] = A CellTox Green Cytotoxicity Assay to monitor cytotoxicity in HepG2 cells - 8 hour (AID 1224890); also: nearly all actives have a fitted effect of over 45% in size
How it was run: as §1

[9] = qHTS assay to identify small molecule antagonists of the estrogen receptor alpha (ER-alpha) signaling pathway using the BG1 cell line in the presence of 0.1 nM 17-beta-estradiol - cell viability counter screen (AID 1259241); also: nearly all actives have a fitted effect of over 40% in size
How it was run: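 In this screen, hormone-deprived VM7Luc4E2 cells were seeded at 4,000 per well, dosed with compound and 0.1 nM estradiol final, and incubated 22 hr at 37C and 5% CO2; fluorogenic live-cell protease signal reported viability.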

[10] = qHTS assay to identify small molecule antagonists of the androgen receptor (AR) signaling pathway using the MDA cell line in the presence of 0.5 nM R1881 - cell viability counter screen (AID 1259242); also: nearly all actives have a fitted effect of over 45% in size
How it was run: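 Concentration-response screen of compounds for toxicity in MDA-kb2 reporter cells: 16 hr at 37C with 0.5 nM R1881, endpoint live-cell protease fluorescence measured in the reporter wells.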

[11] = qHTS assay to identify small molecule phospholipidosis (PLD) inducers (AID 1259344; active = well fitted curve in the direction sought with a large enough effect; an effect the other way counts as inactive or inconclusive)
How it was run: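 After 4 h attachment on collagen I, HepG2 cells were dosed with compound alongside LipidTOX Red, kept 24 h at 37 C, fixed, and imaged for lamellar phospholipid pits.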

[12] = qHTS assay to identify small molecule HDAC inhibitors (AID 1259364);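 also: wild-type HCT-116 cells with endogenous class I/II HDAC activity; top concentration of the series differs between compounds; nearly all actives have a fitted effect of over 45% in size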
How it was run: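 Screening used wild-type human colon HCT-116 cells incubated overnight, dosed with compounds for 2 hours, and assayed with a homogeneous luminogenic HDAC I/II reagent for 30 minutes at room temperature.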

[13] = qHTS assay to identify small molecule HDAC inhibitors - cell viability counter screen (AID 1259365)
How it was run: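 Measured quantity is CellTiter-Glo luminescence from wild-type HCT-116 cells after compound incubation of 2hr at 37C, 5% CO2; reagent developed 30min at room temperature.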

[14] = qHTS assay to identify small molecule agonists of the sonic hedgehog signaling (Shh) pathway - cell viability counter screen (AID 1259366); also: nearly all actives have a fitted effect of over 50% in size
How it was run: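 In quantitative high-throughput format, 3T3 Gli1-Luc cells were exposed to compounds for 24hr and multiplexed for viability using CellTiter-Fluor, incubated 1hr at 37C before the fluorescence read.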

[15] = qHTS assay to identify small molecule antagonists of the sonic hedgehog signaling (Shh) pathway - cell viability counter screen (AID 1259367); also: nearly all actives have a fitted effect of over 55% in size
How it was run: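 Conditioned medium drove Shh signaling in 3T3 Gli1-Luc cells exposed to compounds at 37C and 5% CO2. Viability was determined from CellTiter-Fluor fluorescence, with reagent incubated 1 hr after 23 hr of treatment.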

[16] = qHTS assay to identify small molecule agonists of the sonic hedgehog signaling (Shh) pathway (AID 1259368; calls by dose curve;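 also: NIH/3T3-derived 3T3Gli1-Luc cells carrying a stable Gli1-driven firefly luciferase reporter; series mostly up to about 92 µM; nearly all actives have a fitted effect of over 15% in size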)
How it was run: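 Hedgehog pathway agonism scored by increased firefly luciferase luminescence in 3T3Gli1-Luc cells treated 24 hr at 37 C; detection used a 30 min room-temperature reagent incubation.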

[17] = qHTS assay to identify small molecule antagonists of the sonic hedgehog signaling (Shh) pathway (AID 1259369; calls by dose curve; also: nearly all actives have a fitted effect of over 45% in size)
How it was run: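 NIH/3T3 stable Gli1-Luc clone, 2,000 cells/well, 4hr settle; cpd + conditioned medium 24hr; Luc reagent 30min RT; luminescence.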

[18] = target: Androgen receptor (Homo sapiens) (UniProt P10275); experiment: qHTS assay to identify small molecule antagonists of the androgen receptor (AR) signaling pathway using the MDA cell line in the presence of 0.5 nM R1881 (AID 1259243); also: nearly all actives have a fitted effect of over 50% in size
Sequence of Androgen receptor (Homo sapiens) (P10275 whole entry, looked up): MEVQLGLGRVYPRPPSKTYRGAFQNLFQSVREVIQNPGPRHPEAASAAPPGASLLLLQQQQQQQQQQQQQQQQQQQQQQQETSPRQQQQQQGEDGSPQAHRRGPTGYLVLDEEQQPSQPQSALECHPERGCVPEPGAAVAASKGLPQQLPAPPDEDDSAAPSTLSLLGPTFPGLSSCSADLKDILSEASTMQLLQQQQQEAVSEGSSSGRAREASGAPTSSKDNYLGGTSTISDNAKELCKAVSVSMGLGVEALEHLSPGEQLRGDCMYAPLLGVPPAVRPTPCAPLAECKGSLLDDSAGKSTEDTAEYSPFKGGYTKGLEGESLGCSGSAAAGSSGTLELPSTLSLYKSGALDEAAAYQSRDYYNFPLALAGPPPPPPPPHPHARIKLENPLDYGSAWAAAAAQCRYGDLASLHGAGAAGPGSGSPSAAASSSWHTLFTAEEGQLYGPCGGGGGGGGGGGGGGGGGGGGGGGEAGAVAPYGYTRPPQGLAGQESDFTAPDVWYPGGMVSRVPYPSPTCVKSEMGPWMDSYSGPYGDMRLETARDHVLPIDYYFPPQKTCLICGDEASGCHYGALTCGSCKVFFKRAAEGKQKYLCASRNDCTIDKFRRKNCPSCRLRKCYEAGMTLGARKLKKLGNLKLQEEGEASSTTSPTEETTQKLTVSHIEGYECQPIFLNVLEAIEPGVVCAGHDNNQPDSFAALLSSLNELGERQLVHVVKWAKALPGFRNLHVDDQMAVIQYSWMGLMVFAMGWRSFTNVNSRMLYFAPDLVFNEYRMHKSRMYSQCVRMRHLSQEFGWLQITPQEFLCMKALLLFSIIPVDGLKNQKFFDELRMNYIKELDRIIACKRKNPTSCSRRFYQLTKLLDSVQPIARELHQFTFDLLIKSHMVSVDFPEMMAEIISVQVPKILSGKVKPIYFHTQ
How it was run: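 With R1881 held at 0.5 nM (final), compound effects on MMTV-luciferase expression in MDA-kb2 cells were scored by luminescence after a 16 hr, 37C incubation.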

[19] = target: Estrogen receptor (Homo sapiens) (UniProt P03372); experiment: qHTS assay to identify small molecule antagonists of the estrogen receptor alpha (ER-alpha) signaling pathway using the BG1 cell line in the presence of 0.1 nM 17-beta-estradiol (AID 1259244); also: nearly all actives have a fitted effect of over 50% in size
Sequence of Estrogen receptor (Homo sapiens) (P03372 whole entry, looked up): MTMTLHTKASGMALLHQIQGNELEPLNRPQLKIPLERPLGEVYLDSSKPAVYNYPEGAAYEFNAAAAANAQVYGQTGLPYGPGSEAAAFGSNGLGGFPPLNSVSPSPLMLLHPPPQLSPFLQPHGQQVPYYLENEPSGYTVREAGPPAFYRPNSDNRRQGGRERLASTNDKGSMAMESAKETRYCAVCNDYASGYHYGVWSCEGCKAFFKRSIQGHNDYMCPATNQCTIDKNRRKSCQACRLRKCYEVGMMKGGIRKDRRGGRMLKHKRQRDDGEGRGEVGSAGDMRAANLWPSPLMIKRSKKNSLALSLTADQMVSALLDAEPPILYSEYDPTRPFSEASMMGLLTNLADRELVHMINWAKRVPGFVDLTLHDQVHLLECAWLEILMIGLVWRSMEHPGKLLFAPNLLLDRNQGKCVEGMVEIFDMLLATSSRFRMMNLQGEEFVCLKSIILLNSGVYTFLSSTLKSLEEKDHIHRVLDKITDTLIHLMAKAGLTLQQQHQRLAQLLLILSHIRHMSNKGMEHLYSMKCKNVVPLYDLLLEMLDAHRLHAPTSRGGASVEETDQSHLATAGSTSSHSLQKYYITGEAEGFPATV
How it was run: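 Compounds were tested against 0.1 nM (final) 17beta-estradiol in VM7Luc4E2 cells, which express full-length ER-alpha and an ERE-luciferase reporter; luminescence was recorded following 22 h exposure.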
% is scaled to controls: 0 for no effect and ±100 for the full control effect.

CCOC(=O)OC(C)OC1=C(C(=O)Nc2ccccn2)N(C)S(=O)(=O)c2ccccc21 (configuration not stated)
inactive: Potency [1] | outcome [2] | outcome [3] | Potency [4] | Potency [5] | outcome [6] | Potency [7] | outcome [8] | outcome [9] | outcome [10] | outcome [11] | Potency [12] | outcome [13] | Potency [14] | Potency [15] | outcome [16] | Potency [17]

CO[C@@]1(NC(=O)CSC[C@@H](N)C(=O)O)C(=O)N2C(C(=O)O)=C(CSc3nnnn3C)CS[C@@H]21
inactive: Potency [1] | outcome [2] | Potency [4] | Potency [5] | outcome [6] | outcome [8] | outcome [9] | outcome [10] | Potency [18] | outcome [13] | Potency [14] | Potency [15] | outcome [16] | Potency [17]

CNCCO
inactive: Potency [1] | outcome [2] | outcome [3] | Potency [4] | Potency [5] | outcome [6] | Potency [7] | outcome [8] | outcome [9] | outcome [10] | Potency [12] | outcome [13] | Potency [14] | Potency [15] | outcome [16] | Potency [17]

Cc1cccc(C)c1NC(=O)CC12CCCN1CCC2
inactive: outcome [2] | outcome [3] | Potency [4] | Potency [5] | outcome [6] | Potency [7] | outcome [8] | outcome [9] | outcome [10] | outcome [19] | outcome [11] | Potency [12] | outcome [13] | Potency [14] | Potency [15] | outcome [16]

CC(C)=CCC/C(C)=C/C#N
inactive: Potency [1] | outcome [2] | outcome [3] | Potency [4] | Potency [5] | outcome [6] | Potency [7] | outcome [8] | outcome [9] | outcome [10] | Potency [12] | outcome [13] | Potency [14] | Potency [15] | outcome [16]

C=CC(=O)OCCCl
inactive: Potency [1] | outcome [2] | outcome [3] | Potency [4] | Potency [5] | outcome [6] | Potency [7] | outcome [8] | outcome [9] | outcome [10] | Potency [12] | outcome [13] | Potency [14] | Potency [15] | outcome [16] | Potency [17]

C[N+]1(CC2COC(c3ccccc3)(c3ccccc3)O2)CCCCC1 (configuration not stated)
inactive: cytotoxicity [1] -9.88% [at 15.8 µM] | cytotoxicity increase [2] -4.15% [at 15.8 µM] | activity change, negative = cytotoxic [3] -0.0866% [at 15.8 µM] | activity change, negative = cytotoxicity [4] -2.13% [at 15.8 µM] | activity change, negative = cytotoxicity [5] 0.757% [at 15.8 µM] | activity change [6] -8.9% [at 15.8 µM] | activity change, negative = cytotoxicity [7] -6.4% [at 15.8 µM] | cytotoxicity increase [8] 0.368% [at 15.8 µM] | activity change, negative = cytotoxicity [9] 0.56% [at 19 µM] | viability change, negative = cytotoxic [10] 1.83% [at 19 µM] | outcome [11] | activity change, negative = inhibition [12] 0.669% [at 19 µM] | activity change, negative = cytotoxicity [13] 0.214% [at 19 µM] | viability change, negative = cytotoxic [14] 9.08% [at 19 µM] | viability change, negative = cytotoxic [15] 14.2% [at 19 µM] | activity change [16] 0.753% [at 18.9 µM] | activity change, negative = inhibition [17] -10.9% [at 19 µM]

CC(=O)N[C@H]1[C@H]([C@H](O)[C@H](O)CO)OC(C(=O)O)=C[C@@H]1N=C(N)N
inactive: Potency [1] | outcome [2] | Potency [4] | Potency [5] | outcome [6] | outcome [8] | outcome [9] | outcome [10] | Potency [18] | outcome [19] | outcome [11] | Potency [12] | outcome [13] | Potency [14] | Potency [15] | outcome [16] | Potency [17]

C1CCC2(CCCCO2)OC1
inactive: Potency [1] | outcome [2] | outcome [3] | Potency [4] | Potency [5] | outcome [6] | outcome [8] | outcome [9] | outcome [10] | outcome [19] | Potency [12] | outcome [13] | Potency [14] | Potency [15] | outcome [16]

c1coc(CNc2ncnc3nc[nH]c23)c1
inactive: Potency [1] | outcome [2] | Potency [4] | Potency [5] | outcome [6] | Potency [7] | outcome [8] | outcome [9] | outcome [10] | outcome [13] | Potency [14] | Potency [15] | outcome [16]

CC1=NS(=O)(=O)c2cc(Cl)ccc2N1
inactive: Potency [1] | outcome [2] | outcome [3] | Potency [4] | Potency [5] | outcome [6] | outcome [8] | outcome [9] | outcome [10] | outcome [19] | outcome [11] | Potency [12] | outcome [13] | Potency [14] | Potency [15] | outcome [16]

C=CCOCC(O)CO (configuration not stated)
inactive: outcome [2] | outcome [3] | Potency [4] | Potency [5] | Potency [7] | outcome [9] | outcome [10] | Potency [12] | outcome [13] | Potency [15] | outcome [16] | Potency [17]

Cc1ccc(C(=O)c2ccc(CC(=O)O)n2C)cc1
inactive: outcome [2] | outcome [3] | Potency [4] | Potency [5] | outcome [6] | Potency [7] | outcome [9] | outcome [10] | Potency [18] | outcome [19] | outcome [11] | outcome [13] | Potency [14] | Potency [15] | outcome [16]

Cc1nc(C2CCCCC2)c(-c2ccc(S(N)(=O)=O)c(F)c2)o1
inactive: outcome [2] | outcome [6] | Potency [7] | outcome [8] | outcome [9] | outcome [10] | Potency [12] | outcome [13] | Potency [15] | outcome [16] | Potency [17]

Cc1c(N)c(=O)n(-c2ccccc2)n1C
inactive: Potency [1] | outcome [2] | outcome [3] | Potency [4] | Potency [5] | outcome [6] | Potency [7] | outcome [8] | outcome [9] | outcome [10] | outcome [11] | Potency [12] | outcome [13] | Potency [14] | Potency [15] | outcome [16] | Potency [17]
